Several values for one entry are separate records, joined by “and”; a condition that tells them apart may be missing. Equal values may be shown once. Inconclusive results are not listed. Activity calls are given as the source filed them. Calls follow the shape of the dose curve; as a rule, active = well fitted cell-killing curve with a large enough effect in the repeat runs; inconclusive = weak or mixed curves, or effect the other way; inactive = flat fitted curve, though single readings scatter.
% is scaled to controls: 0 for no effect and ±100 for the full control effect; potency is read from the fitted curve at half-maximal effect.

One experiment in a line: cAMP Responsive Elements (CRE) small molecule antagonists, cell-based qHTS assay: qHTS cell viability counter screen (AID 2060913). Also: nearly all actives have a fitted effect of over 40% in size. The following applies: CRE-bla HEK293T viability, CellTiter-Glo luminescence, 5 h; series mostly up to 92.4 µM; viability change, negative = cytotoxic: at the top concentration. The procedure, abridged: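 CRE-bla HEK293T cells (2,000/well, 18 h) given compound plus NKH477 0.25 uM final for 3 h at 37C; viability counter-screen by CellTiter-Glo luminescence in same wells after 30 min.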
For orientation: In qHTS, concentration-response curves come from the screen itself.
Turning to `Cc1ccc(C(=O)Nc2ccc(S(=O)(=O)O)c3cc(S(=O)(=O)O)cc(S(=O)(=O)O)c23)cc1NC(=O)c1cccc(NC(=O)Nc2cccc(C(=O)Nc3cc(C(=O)Nc4ccc(S(=O)(=O)O)c5cc(S(=O)(=O)O)cc(S(=O)(=O)O)c45)ccc3C)c2)c1`, the “viability change, negative = cytotoxic” value was 1.19% [at 42.5 µM] (inactive).
Take `Cn1c(=O)c2c(ncn2CCO)n(C)c1=O`: the “viability change, negative = cytotoxic” value is -3% [at 42.5 µM] (inactive).
The same measure, in the same setting: the result for `COC(=O)c1ccc(C(=O)OC)c(C(=O)OC)c1` reads 3.1% (inactive); that for `C/C=C1\C(=O)C[C@H]2[C@@H]3CCC4=CC(=O)CC[C@]4(C)[C@H]3CC[C@]12C`, -1.01% [at 42.5 µM] (inactive).
Regarding `C[C@@H](CN(C)C)CN1c2ccccc2Sc2ccccc21`, the “viability change, negative = cytotoxic” value is -5.45% [at 42.5 µM] (inactive).
Regarding `C=C(CC(=O)O)C(=O)O`, the Potency result is “inactive”.
Consider `CCC1OCC(COc2ccc(Oc3ccccc3)cc2)O1` (stereo not given), for which the “viability change, negative = cytotoxic” value is -5.84% (inactive).
Same read-out and setting: the result for `CCN(CC)c1cccc(C)c1` reads -2.18% (inactive); that for `O=S(=O)(O)c1cc(O)ccc1O`, 3.88% (inactive).
With `CCCCCCCCCCCC[N+](C)(C)Cc1ccccc1`, the Potency is 60 µM (active) and 59.2 µM (active) and 13.3 µM (active).
For the compound `O=C(CCN1CCN(CCO)CC1)N1c2ccccc2Sc2ccc(C(F)(F)F)cc21`, the “viability change, negative = cytotoxic” value is -2.4% [at 42.5 µM] (inactive).
Take `CC(=O)NCc1c(I)c(NC(C)=O)c(I)c(C(=O)O)c1I`: the “viability change, negative = cytotoxic” value was 16% [at 42.5 µM] (inactive).
With `Cc1cccc(N(C)C(=S)Oc2ccc3ccccc3c2)c1`, the Potency entry is “inactive”.
In the case of `Cc1cc(C)c(/C=C2\C(=O)Nc3ccccc32)[nH]1`, the “viability change, negative = cytotoxic” value is 1.34% [at 42.5 µM] (inactive).
Regarding `Cc1oc(C)c(C(=O)Nc2ccccc2)c1C`, the “viability change, negative = cytotoxic” value was -21.6% (inactive).
Still for that read-out and setting: the result for `CC(CN(CCN(CC(C)OCCO)CC(C)OCCO)CC(C)OCCO)OCCO` (stereo not given) reads 0.359% (inactive); that for `Nc1ncn([C@H]2C[C@H](O)[C@@H](CO)O2)c(=O)n1`, 6.1% [at 42.5 µM] (inactive); that for `CO[C@]1(NC(=O)CSC(F)F)C(=O)N2C(C(=O)O)=C(CSc3nnnn3CCO)CO[C@H]21`, 0.732% [at 42.5 µM] (inactive).
For the compound `C[N+](C)(C)CC(O)CCl` (stereo not given), the “viability change, negative = cytotoxic” value is -4.51% (inactive).
With `c1ccc2c(c1)Cc1ccccc1-2`, the Potency entry was “inactive”.
In the case of `NNC(=O)OCc1ccccc1`, the “viability change, negative = cytotoxic” value was 0.638% (inactive).
On the same count and under the same terms, the result for `COc1cc(C(=O)N2CCOCC2)cc(OC)c1OC` reads 3.35% [at 42.5 µM] (inactive); that for `O=C(O)c1cccc(Cl)c1Cl`, -11.7% (inactive); that for `C[C@@H](c1ncncc1F)C(O)(Cn1cncn1)c1ccc(F)cc1F` (stereo not given in full), 1.6% [at 42.5 µM] (inactive).
For `CC(C)(C)C(=O)CCc1ccc(Cl)cc1`, the “viability change, negative = cytotoxic” value was -0.703% (inactive).
Still for that read-out and setting: in the case of `CN(C)CCc1c[nH]c2ccc(CS(=O)(=O)N3CCCC3)cc12` it was 6.99% [at 42.5 µM] (inactive).
As for `O=C(NO)C1(NS(=O)(=O)c2ccc(Oc3ccc(F)cc3)cc2)CCOCC1`, the “viability change, negative = cytotoxic” value is -3.61% (inactive).
`CC1=CC(=O)CC(C)(C)C1=O`: the “viability change, negative = cytotoxic” value is 2.97% (inactive).
Same read-out and setting: in the case of `CCOCC(O)COc1ccc(NC(=O)CC[S+](C)C)cc1` (stereo not given) it was -4.01% [at 42.5 µM] (inactive).
As to `CC(C)C(=O)Nc1ccc([N+](=O)[O-])c(C(F)(F)F)c1`, the Potency result was “inactive”.
As for `CCOCCOCCOCC`, the “viability change, negative = cytotoxic” value was 0.871% (inactive).
With `C1CN(SSN2CCOCC2)CCO1`, the Potency entry is “inactive”.
The same measure, in the same setting: the result for `CCN(CC)CCNC(=O)c1ccc(N)cc1` reads “inactive”.
Turning to `CC(=O)[O][Al][O]C(C)=O`, the “viability change, negative = cytotoxic” value is 0.0102% (inactive).
The same measure, in the same setting: the result for `O=C(CCCl)NCCc1ccccc1` reads 4.61% [at 42.5 µM] (inactive); that for `Clc1cc(Cl)c(Cl)nc1Cl`, -10.7% (inactive); that for `CCN(CC)CCNC(C(=O)OCCC(C)C)c1ccccc1` (stereo not given), -0.48% [at 42.5 µM] (inactive).
The same measure, in the same setting: the result for `CCCc1nc2c(C)cc(-c3nc4ccccc4n3C)cc2n1Cc1ccc(-c2ccccc2C(=O)O)cc1` reads -5.03% [at 42.5 µM] (inactive).
Consider `CCCCCCCC[P+](CCCCCCCC)(CCCCCCCC)CCCCCCCC`, for which the Potency is 17.1 µM (active).
Regarding `Nc1ccc(F)cc1F`, the “viability change, negative = cytotoxic” value was -7.58% (inactive).

A short description of the next experiment: cAMP Responsive Elements (CRE) small molecule agonists, cell-based qHTS assay: qHTS cell viability counter screen (AID 2060914).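 Also: viability read after 3 h of compound exposure; nearly all actives have a fitted effect of over 50% in size.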 The conditions noted are these: CRE-bla HEK293T viability, CellTiter-Glo luminescence, 5 h; series mostly up to 92.4 µM; activity change, negative = cytotoxicity: at the top concentration. An outline of the steps:
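HEK 293T CRE-bla; DMEM + 10% dialyzed FBS, 25 mM HEPES; 18 h pre-incubation; compound 3 h, 37 °C/5% CO2; CellTiter-Glo added after reporter read; luminescence after 30 min RT.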
Turning to `Cc1ccc(C(=O)Nc2ccc(S(=O)(=O)O)c3cc(S(=O)(=O)O)cc(S(=O)(=O)O)c23)cc1NC(=O)c1cccc(NC(=O)Nc2cccc(C(=O)Nc3cc(C(=O)Nc4ccc(S(=O)(=O)O)c5cc(S(=O)(=O)O)cc(S(=O)(=O)O)c45)ccc3C)c2)c1`, the “activity change, negative = cytotoxicity” value is -9.11% [at 42.5 µM] (inactive).
As to `Cn1c(=O)c2c(ncn2CCO)n(C)c1=O`, the “activity change, negative = cytotoxicity” value is -3.46% [at 42.5 µM] (inactive).
`COC(=O)c1ccc(C(=O)OC)c(C(=O)OC)c1`: the “activity change, negative = cytotoxicity” value was 1.28% (inactive).
On to `C/C=C1\C(=O)C[C@H]2[C@@H]3CCC4=CC(=O)CC[C@]4(C)[C@H]3CC[C@]12C`, for which the “activity change, negative = cytotoxicity” value is 0% [at 42.5 µM] (inactive).
With `C[C@@H](CN(C)C)CN1c2ccccc2Sc2ccccc21`, the “activity change, negative = cytotoxicity” value was 2.59% [at 42.5 µM] (inactive).
As to `C=C(CC(=O)O)C(=O)O`, the “activity change, negative = cytotoxicity” value was -0.543% (inactive).
`CCC1OCC(COc2ccc(Oc3ccccc3)cc2)O1` (stereo not given): the “activity change, negative = cytotoxicity” value is -17.3% (inactive).
Still for that read-out and setting: in the case of `CCN(CC)c1cccc(C)c1` it was 0.824% (inactive).
Same read-out and setting: the result for `O=S(=O)(O)c1cc(O)ccc1O` reads 5.88% (inactive).
Take `CCCCCCCCCCCC[N+](C)(C)Cc1ccccc1`: the Potency was 53.4 µM (active) and 37.4 µM (active) and 29.8 µM (active).
As to `O=C(CCN1CCN(CCO)CC1)N1c2ccccc2Sc2ccc(C(F)(F)F)cc21`, the “activity change, negative = cytotoxicity” value was -1.06% [at 42.5 µM] (inactive).
In the case of `CC(=O)NCc1c(I)c(NC(C)=O)c(I)c(C(=O)O)c1I`, the “activity change, negative = cytotoxicity” value was 2.19% [at 42.5 µM] (inactive).
`Cc1cccc(N(C)C(=S)Oc2ccc3ccccc3c2)c1`: the Potency entry was “inactive”.
For the compound `Cc1cc(C)c(/C=C2\C(=O)Nc3ccccc32)[nH]1`, the “activity change, negative = cytotoxicity” value was -10.2% [at 42.5 µM] (inactive).
As for `Cc1oc(C)c(C(=O)Nc2ccccc2)c1C`, the “activity change, negative = cytotoxicity” value is -25% (inactive).
Consider `CC(CN(CCN(CC(C)OCCO)CC(C)OCCO)CC(C)OCCO)OCCO` (stereo not given), for which the “activity change, negative = cytotoxicity” value was -7.03% (inactive).
Take `Nc1ncn([C@H]2C[C@H](O)[C@@H](CO)O2)c(=O)n1`: the “activity change, negative = cytotoxicity” value was 6.73% [at 42.5 µM] (inactive).
The same measure, in the same setting: the result for `CO[C@]1(NC(=O)CSC(F)F)C(=O)N2C(C(=O)O)=C(CSc3nnnn3CCO)CO[C@H]21` reads 8.82% [at 42.5 µM] (inactive); that for `C[N+](C)(C)CC(O)CCl` (stereo not given), -12.8% (inactive).
As for `c1ccc2c(c1)Cc1ccccc1-2`, the Potency result is “inactive”.
For `NNC(=O)OCc1ccccc1`, the “activity change, negative = cytotoxicity” value is 15.1% (inactive).
As to `COc1cc(C(=O)N2CCOCC2)cc(OC)c1OC`, the “activity change, negative = cytotoxicity” value is -2.82% [at 42.5 µM] (inactive).
On the same count and under the same terms, the result for `O=C(O)c1cccc(Cl)c1Cl` reads 1.05% (inactive); that for `C[C@@H](c1ncncc1F)C(O)(Cn1cncn1)c1ccc(F)cc1F` (stereo not given in full), 9.59% [at 42.5 µM] (inactive).
Still for that read-out and setting: the result for `CC(C)(C)C(=O)CCc1ccc(Cl)cc1` reads 1.71% (inactive); that for `CN(C)CCc1c[nH]c2ccc(CS(=O)(=O)N3CCCC3)cc12`, -0.774% [at 42.5 µM] (inactive).
On to `O=C(NO)C1(NS(=O)(=O)c2ccc(Oc3ccc(F)cc3)cc2)CCOCC1`, for which the “activity change, negative = cytotoxicity” value is 1.55% (inactive).
Same read-out and setting: the result for `CC1=CC(=O)CC(C)(C)C1=O` reads 0.372% (inactive); that for `CCOCC(O)COc1ccc(NC(=O)CC[S+](C)C)cc1` (stereo not given), -0.0501% [at 42.5 µM] (inactive).
Turning to `CC(C)C(=O)Nc1ccc([N+](=O)[O-])c(C(F)(F)F)c1`, the Potency result is “inactive”.
`CCOCCOCCOCC`: the “activity change, negative = cytotoxicity” value was -11.4% (inactive).
`C1CN(SSN2CCOCC2)CCO1`: the Potency result is “inactive”.
Regarding `CCN(CC)CCNC(=O)c1ccc(N)cc1`, the Potency entry is “inactive”.
On to `CC(=O)[O][Al][O]C(C)=O`, for which the “activity change, negative = cytotoxicity” value is 9.29% (inactive).
On the same count and under the same terms, the result for `O=C(CCCl)NCCc1ccccc1` reads -0.178% [at 42.5 µM] (inactive); that for `Clc1cc(Cl)c(Cl)nc1Cl`, -6.35% (inactive); that for `CCN(CC)CCNC(C(=O)OCCC(C)C)c1ccccc1` (stereo not given), 7.19% [at 42.5 µM] (inactive).
Still for that read-out and setting: in the case of `CCCc1nc2c(C)cc(-c3nc4ccccc4n3C)cc2n1Cc1ccc(-c2ccccc2C(=O)O)cc1` it was 18.4% [at 42.5 µM] (inactive).
`CCCCCCCC[P+](CCCCCCCC)(CCCCCCCC)CCCCCCCC`: the Potency is 21.6 µM (active).
For `Nc1ccc(F)cc1F`, the “activity change, negative = cytotoxicity” value was -4.55% (inactive).

For the origin of these results see PubChem BioAssay (Tox21).
